Results filed as inconclusive are left out. A number with no mark means an inactive call. Calls come from the whole dose curve; as a rule, active = well fitted curve in the direction sought with a large enough effect; inconclusive = small, poorly fitted or top-dose-only effect, or another doubt; inactive = no such curve, though single readings can be large or run the other way.

Chain of Vasopressin V1b receptor (Homo sapiens) (P47901 whole entry, looked up): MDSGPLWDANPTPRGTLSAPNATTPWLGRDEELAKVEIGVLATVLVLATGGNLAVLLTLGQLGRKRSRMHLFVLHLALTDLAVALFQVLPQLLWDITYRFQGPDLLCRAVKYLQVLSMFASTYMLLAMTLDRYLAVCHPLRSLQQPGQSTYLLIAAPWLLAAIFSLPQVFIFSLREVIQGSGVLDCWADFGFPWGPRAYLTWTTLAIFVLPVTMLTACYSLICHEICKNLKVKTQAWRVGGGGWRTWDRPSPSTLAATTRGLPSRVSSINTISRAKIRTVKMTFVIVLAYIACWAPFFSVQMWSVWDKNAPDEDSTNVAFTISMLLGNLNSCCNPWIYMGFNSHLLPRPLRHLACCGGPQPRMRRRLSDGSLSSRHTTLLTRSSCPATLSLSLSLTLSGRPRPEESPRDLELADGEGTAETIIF

In the experiment the target is Vasopressin V1b receptor (Homo sapiens) (UniProt P47901). The experiment in a line: Counterscreen Concentration-Response Assay for Antagonists of the Neuropeptide S Receptor: Vasopressin Receptor Calcium Signal Transduction. Conditions: CHO-AVPR1B, vasopressin-stimulated calcium fluorescence, FDSS. An excerpt:
NIH Chemical Genomics Center [NCGC] NIH Molecular Libraries Probe Production centers Network [MLPCN] MLPCN Grant: X01-DA026210-01 Assay Submitter (PI): Heilig, Markus Alexander NCGC Assay Overview: Neuropeptide S receptor (NPSR), previously known as GPR154, is a recently de-orphanized G protein coupled receptor. Its endogenous ligand is the 20 amino acids peptide Neuropeptide S (NPS). […] NPS and its receptor are found in various tissues. Specifically they are highly expressed in brain areas that have been implicated in modulation of arousal, stress and anxiety. Central administration of NPS in mice produces an unusual profile of activity by inducing wakefulness and arousal, while at the same time suppressing anxiety. Therefore, NPSR may represent a novel drug target for the treatment of sleep and anxiety disorders. To identify NPSR antagonists, we developed a cell-based assay with transfected NPS receptor. NPS can stimulate the production of cAMP as well as release intracellular calcium in Chinese hamster ovary cells stably expressing NPS receptor. This change in intracellular calcium can be detected using a calcium indicator dye on a calcium imaging plate reader system (FDSS). To validate the specific action of compounds on the NPS receptor, a counterscreen was developed that tests compounds' antagonism of AVPR1B vasopressin receptor stimulation by vasopressin. […] shares 27% identity with the NPS receptor.
NCGC Assay Protocol Summary: A Chinese hamster ovary (CHO) cell line stably expressing human vasopressin receptor (AVPR1B) was maintained in F-12 Kaighn's media (Invitrogen, Carlsbad, CA, 21127) supplemented with 10 % FBS, 100 units/ml penicillin, 100 ug/ml streptomycin and 250 ug/ml geneticin at 37C, 5% CO2 in a humidified atmosphere. Before the assay, aliquots of cells were frozen and stored at -135C. The assay was performed on a FDSS-7000 kinetic plate reader in 1536-well format. The maximums of kinetic fluorescence responses were converted into text files using the instrument's software data export utility. Data for antagonist response were normalized to the controls for basal activity (DMSO only) and 100% inhibition (no signal). AC50 values were determined from concentration-response data modeled with the standard Hill equation. CHO-V1B 1536-well FDSS assay protocol: (1) Frozen CHO-V1B cells were thaw, washed once with fresh media and resuspended in F-12 Kaighn's media supplemented with 10 % FBS, 100 units/ml penicillin and 100 ug/ml streptomycin. Cells were plated at 3 ul/well (1200 cells) to black, clear-bottom, tissue-culture treated 1536-well plates, and then cultured at 37C, 5 % CO2 for 16 to 30 hours. (2) Add 3 ul of calcium dye (from High Performance PBX Calcium Assay Kit, BD Biosciences). The calcium dye was prepared according to the manufactory's instruction. (3) Incubation at 37C, 5 % CO2 for 60 min. (4) Add 23 nl/well of compound in DMSO solution. The final titration for each compound was between 0.6 nM and 46 uM. (5) Load plates to FDSS-7000. The following steps were performed on FDSS-7000. (6) Record fluorescent background (Ex 480 nm, Em 520-560 nm) for 10 s. (7) Add 2 ul of stimulation reagent (1X HBSS buffer, 0.1% BSA, 60 nM vasopressin). Record antagonist response (Ex 480 nm, Em 520-560 nm) for 180 s. Keywords: MLSMR, MLPCN, NIH Roadmap, qHTS, NCGC, NPS, Neuropeptide S Antagonists
For orientation: The purpose of a counterscreen is to sort out artefacts and off-target activity.
Consider `N=c1c2c(ccn1CCCc1ccccc1)Oc1ccc3ccccc3c1C2c1ccccc1` (stereo not given), for which the max response was -23.7%.
The value for `CCOC(=O)c1ccc(-n2cnc3c(c2=N)C(c2cccc(OC)c2)c2c(ccc4ccccc24)O3)cc1` (stereo not given) was 17.2%; that for `COc1cccc(C2c3c(ncn(-c4cccc(OC)c4)c3=N)Oc3ccc4ccccc4c32)c1` (stereo not given) was -13.6%.
`COc1cccc(C2c3c(ncn(Cc4cccs4)c3=N)Oc3ccc4ccccc4c32)c1` (stereo not given): the max response is 22.2%.
Then `COc1cccc(C2c3c(ncn(-c4ccccc4-c4ccccc4)c3=N)Oc3ccc4ccccc4c32)c1` (stereo not given), with 13.8%; and `COc1cccc(C2c3c(ncn(-c4ccc(Br)cc4)c3=N)Oc3ccc4ccccc4c32)c1` (stereo not given), with 0.304%.
In the case of `COc1ccc(C2c3c(n(Cc4ccccc4)cnc3=N)Oc3ccc4ccccc4c32)cc1OC` (stereo not given), the max response is -20.3%.
The value for `COc1ccc(C2c3c(ncn(CCc4ccccc4)c3=N)Oc3ccc4ccccc4c32)cc1OC` (stereo not given) was 7.55%; that for `N=c1c2c(ncn1-c1ccccc1)Oc1ccc3ccccc3c1C2c1ccc2c(c1)CCO2` (stereo not given) was -13.6%.
The value for `COc1cccc(C2c3c(ncn(CCN4CCOCC4)c3=N)Oc3ccc4ccccc4c32)c1` (stereo not given) was -2.37%; that for `Cc1c(P(=S)(c2ccccc2)c2ccccc2)[n+]2ccccc2n1CCCc1ccccc1` was -9.72%; that for `COc1cccc(C2c3c(ncn(-c4ccccc4C)c3=N)Oc3ccc4ccccc4c32)c1` (stereo not given) was -2.54%.
Then `CCOC(=O)CCCC(=O)Nc1ncnc2c1C(c1ccccc1)c1c(ccc3ccccc13)O2` (stereo not given), with -39.8%.
For `Cc1c(P(=S)(c2ccccc2)c2ccccc2)c2ccccc2n1CCc1ccccc1`, the max response is -38.1%.
Then `COc1cccc(C2C(C#N)=C(NC(=O)CCc3ccccc3)Oc3ccc4ccccc4c32)c1` (stereo not given), with 10.7%; and `COc1cccc(C2c3c(ncn(-c4cccc(Br)c4)c3=N)Oc3ccc4ccccc4c32)c1` (stereo not given), with -12.3%.
Regarding `Cc1c(P(=S)(c2ccccc2)c2ccccc2)[n+]2ccccc2n1C/C=C/c1ccccc1`, the max response is 1.44%.
Then `COc1ccc(C2c3c(n(CCc4ccccc4)cnc3=N)Oc3ccc4ccccc4c32)cc1OC` (stereo not given), with -53.4%.
Then `COc1ccc(C2c3c(ncn(CCN4CCOCC4)c3=N)Oc3ccc4ccccc4c32)cc1` (stereo not given), with -23.1%; and `COc1ccc2c(c1)Oc1ncn(CCN3CCOCC3)c(=N)c1C2c1ccc(OC)c(OC)c1` (stereo not given), with -21.2%; and `N=c1c2c(ccn1CCc1ccccc1)Oc1ccc3ccccc3c1C2c1ccccc1` (stereo not given), with 11.4%.
For the compound `COc1cccc(C2c3c(ncn(-c4ccccn4)c3=N)Oc3ccc4ccccc4c32)c1` (stereo not given), the max response was 29.6%.
Turning to `COc1cccc(C2c3c(ncn(-c4cccc(Cl)c4)c3=N)Oc3ccc4ccccc4c32)c1` (stereo not given), the max response was -5.71%.
Then `COc1cccc(C2c3c(ncn(-c4ccc(-c5ccccc5)cc4)c3=N)Oc3ccc4ccccc4c32)c1` (stereo not given), with -10.6%; and `COc1cccc(C2c3c(ncn(-c4ccccc4Br)c3=N)Oc3ccc4ccccc4c32)c1` (stereo not given), with 18.9%.
The value for `COc1cccc(C2c3c(ncn(-c4ccc(F)cc4)c3=N)Oc3ccc4ccccc4c32)c1` (stereo not given) was -36.5%.
Then `COc1cccc(C2c3c(ncn(-c4cccnc4)c3=N)Oc3ccc4ccccc4c32)c1` (stereo not given), with -4.29%.
On to `COc1cccc(C2c3c(ncn(-c4cccc(C)c4)c3=N)Oc3ccc4ccccc4c32)c1` (stereo not given), for which the max response is -55.3%.
In the case of `N=c1c2c(ncn1CCN1CCOCC1)Oc1ccc3ccccc3c1C2c1ccccc1` (stereo not given), the max response is 25.9%.
In the case of `COc1cccc(C2c3c(ncn(-c4ccccc4Cl)c3=N)Oc3ccc4ccccc4c32)c1` (stereo not given), the max response is 1.44%.
Then `COc1ccc(C2c3ccc(OCc4ccccc4)cc3Oc3ncn(CCN4CCOCC4)c(=N)c32)cc1OC` (stereo not given), with -15.2%; and `COc1cccc(C2c3c(ncn(-c4ccccc4)c3=N)Oc3ccc4ccccc4c32)c1` (stereo not given), with -8.43%; and `COc1ccc(C2c3c(N)nc(CCCc4ccccc4)nc3Oc3ccc4ccccc4c32)cc1OC` (stereo not given), with -15.9%.
The value for `CCOC(=O)CCC(=O)Nc1ncnc2c1C(c1ccccc1)c1c(ccc3ccccc13)O2` (stereo not given) was -0.278%.
The value for `COc1cccc(C2c3c(ncn(-c4ccc5c(c4)OCO5)c3=N)Oc3ccc4ccccc4c32)c1` (stereo not given) was -20.7%; that for `COc1cccc(C2c3c(ncn(-c4ccc(NC(C)=O)cc4)c3=N)Oc3ccc4ccccc4c32)c1` (stereo not given) was -34.2%; that for `Cc1c(P(=S)(c2ccccc2)c2ccccc2)c2ccccc2n1CCCc1ccccc1` was 8.85%.
In the case of `COc1cccc(C2c3c(ncn(-c4cccc(C#N)c4)c3=N)Oc3ccc4ccccc4c32)c1` (stereo not given), the max response is -10.9%.
As to `COc1ccc(C2c3c(ncn(Cc4ccccc4)c3=N)Oc3ccc4ccccc4c32)cc1OC` (stereo not given), the max response was -10.2%.
As for `COc1cccc(C2c3c(ncn(-c4ccccc4C(C)(C)C)c3=N)Oc3ccc4ccccc4c32)c1` (stereo not given), the max response is 9.94%.

The record behind these values is PubChem BioAssay AID2570 (National Center for Advancing Translational Sciences (NCATS), 2010).
